Experiments:
Assay in all cases: thermal shift delta Tm vs DMSO control; higher = stronger stabilization (binding)
Conditions in all cases: 12.5 µM; protein concentration 2 µM
LOC_OS01G01410-cb001 = test system: LOC_OS01G01410-cb001
How it was run: (§1)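 The melting temperature shift given here is a triplicate mean, measured against protein that received only DMSO. Melting temperatures came from Boltzmann fits of differential scanning fluorimetry data on E. coli-expressed, purified rice kinase domain constructs. Each 19.5 μl well contained 2 μM kinase, 100 mM potassium phosphate pH 7.5, 150 mM NaCl, 10% glycerol, 5 × SYPRO Orange and compound in DMSO. Plates were scanned from 25°C to 95°C at 0.05°C/s.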

LOC_OS01G02750-cb003 = test system: LOC_OS01G02750-cb003
How it was run: as §1

LOC_OS01G10900-cb004 = test system: LOC_OS01G10900-cb004
How it was run: as §1

LOC_OS01G13800-cb001 = test system: LOC_OS01G13800-cb001
How it was run: as §1

LOC_OS01G14860-cb001 = test system: LOC_OS01G14860-cb001
How it was run: as §1

LOC_OS01G21960-cb002 = test system: LOC_OS01G21960-cb002
How it was run: as §1

LOC_OS01G39600-cb002 = test system: LOC_OS01G39600-cb002
How it was run: as §1

LOC_OS01G48390-cb002 = test system: LOC_OS01G48390-cb002
How it was run: as §1

LOC_OS01G51400-cb002 = test system: LOC_OS01G51400-cb002
How it was run: as §1

LOC_OS01G52050-cb004 = test system: T1, LOC_OS01G52050-cb004
T1 sequence (whole entry): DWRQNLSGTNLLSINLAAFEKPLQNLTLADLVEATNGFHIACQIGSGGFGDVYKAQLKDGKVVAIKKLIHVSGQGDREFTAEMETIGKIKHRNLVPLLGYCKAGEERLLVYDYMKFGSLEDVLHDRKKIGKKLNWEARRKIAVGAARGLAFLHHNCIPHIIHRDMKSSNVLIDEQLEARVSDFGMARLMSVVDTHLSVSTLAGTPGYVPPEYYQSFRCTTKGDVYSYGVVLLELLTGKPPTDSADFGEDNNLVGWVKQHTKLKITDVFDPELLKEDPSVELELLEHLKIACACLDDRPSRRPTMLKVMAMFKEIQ
How it was run: as §1

LOC_OS01G57100-cb003 = test system: LOC_OS01G57100-cb003
How it was run: as §1

LOC_OS01G60330-cb001 = test system: LOC_OS01G60330-cb001
How it was run: as §1

LOC_OS01G60700-cb002 = test system: LOC_OS01G60700-cb002
How it was run: as §1

LOC_OS01G63280-cb003 = test system: LOC_OS01G63280-cb003
How it was run: as §1

LOC_OS01G67340-cb003 = test system: LOC_OS01G67340-cb003
How it was run: as §1

LOC_OS01G70970-cb002 = test system: LOC_OS01G70970-cb002
How it was run: as §1

LOC_OS02G07810-cb001 = test system: LOC_OS02G07810-cb001
How it was run: as §1

LOC_OS02G08530-cb003 = test system: LOC_OS02G08530-cb003
How it was run: as §1

LOC_OS02G14120-cb001 = test system: LOC_OS02G14120-cb001
How it was run: as §1

LOC_OS02G17970-cb001 = test system: LOC_OS02G17970-cb001
How it was run: as §1

| SMILES | thermal shift delta Tm (LOC_OS01G01410-cb001) [°C] | thermal shift delta Tm (LOC_OS01G02750-cb003) [°C] | thermal shift delta Tm (LOC_OS01G10900-cb004) [°C] | thermal shift delta Tm (LOC_OS01G13800-cb001) [°C] | thermal shift delta Tm (LOC_OS01G14860-cb001) [°C] | thermal shift delta Tm (LOC_OS01G21960-cb002) [°C] | thermal shift delta Tm (LOC_OS01G39600-cb002) [°C] | thermal shift delta Tm (LOC_OS01G48390-cb002) [°C] | thermal shift delta Tm (LOC_OS01G51400-cb002) [°C] | thermal shift delta Tm (LOC_OS01G52050-cb004) [°C] | thermal shift delta Tm (LOC_OS01G57100-cb003) [°C] | thermal shift delta Tm (LOC_OS01G60330-cb001) [°C] | thermal shift delta Tm (LOC_OS01G60700-cb002) [°C] | thermal shift delta Tm (LOC_OS01G63280-cb003) [°C] | thermal shift delta Tm (LOC_OS01G67340-cb003) [°C] | thermal shift delta Tm (LOC_OS01G70970-cb002) [°C] | thermal shift delta Tm (LOC_OS02G07810-cb001) [°C] | thermal shift delta Tm (LOC_OS02G08530-cb003) [°C] | thermal shift delta Tm (LOC_OS02G14120-cb001) [°C] | thermal shift delta Tm (LOC_OS02G17970-cb001) [°C] |
| --- | --- | --- | --- | --- | --- | --- | --- | --- | --- | --- | --- | --- | --- | --- | --- | --- | --- | --- | --- | --- |
| c1cn2cc(-c3ccc4cn[nH]c4c3)nc(Nc3ccc(N4CCOCC4)cc3)c2n1 [Entospletinib (GS-9973)] | 2.35 | 3.16 | 0.19 | -0.33 | 1.77 | 1.76 | 4.22 | 0.98 | -0.11 | 3.88 | 2.14 | 7.21 | 1.39 | 2 | 2.82 | 1.17 | -0.11 | 3.77 | 8.09 | 0.54 |
| N#Cc1cnc(Nc2cc(NC[C@H]3CNCCO3)c(C(F)(F)F)cn2)cn1 | 0.36 | 2.89 | 0.47 | -0.18 | 2.93 | 0.6 | 0.93 | 2.58 | 0.75 | 5.23 | 0.46 | 1.05 | 1.23 | 0.31 | 0.67 | 1.58 | 0.2 | 0.87 | 2.96 | 0.44 |
| CN1CCN(c2nc(C3=C(c4c[nH]c5ccccc45)C(=O)NC3=O)c3ccccc3n2)CC1 [Sotrastaurin] | 0.84 | 3.23 | 0.77 | 0.15 | 3.2 | 2.53 | 3.02 | 2.55 | 0.38 | -0.06 | 2.03 | 0.97 | 0.76 | 0.55 | 0.35 | 0.69 | 0.94 | 1.16 | 1.17 | 0.29 |
| CC(C)(C#N)c1ccc(N2C(=O)OCc3cnc4ccc(-c5cnc6ccccc6c5)cc4c32)cc1 | 0.56 | 1.19 | 0.21 | 0.42 | 0.26 | 0.66 | 0.12 | 0.59 | 0.65 | 0.6 | 1.9 | 0.57 | 1.49 | 0.63 | 0.63 | 0.56 | 0.18 | 0.94 | 1.27 | 0.63 |
| CCN(CC)CCNC(=O)c1c(C)[nH]c(/C=C2\C(=O)Nc3ccc(F)cc32)c1C [Sunitinib Malate] | 4.49 | 1.04 | 0.54 | -0.1 | 1.29 | 2.13 | 2.58 | 2.08 | 0 | 7.04 | 0.44 | 9.27 | 0.27 | 0.02 | 2.37 | 7 | -0.25 | 5.21 | 7.4 | -0.05 |
| CC(C)(C)c1cc(NC(=O)Nc2ccc(-c3cn4c(n3)sc3cc(OCCN5CCOCC5)ccc34)cc2)no1 [Quizartinib (AC220)] | -0.06 | 0.83 | 0.82 | 0.79 | 0.25 | 1.03 | 0.27 | 0.74 | -0.16 | 0.84 | 0.35 | 0.35 | 1.08 | 0.09 | 0.36 | 0.3 | 0.96 | 1.36 | 0.28 | 1.06 |
| Cn1cnc2c(F)c(Nc3ccc(Br)cc3F)c(C(=O)NOCCO)cc21 | 0.1 | 0.45 | 0.02 | -0.05 | 0.19 | 0.38 | 0.61 | 0.43 | 0.53 | 0.01 | 0.75 | 0.73 | 1.26 | 0.46 | 0.06 | 0.46 | 1.12 | 0.93 | -0.02 | 1.34 |
| O=C(NOC[C@H](O)CO)c1ccc(F)c(F)c1Nc1ccc(I)cc1F | 1.23 | 0.99 | 0.49 | 0.45 | 0.5 | 0.89 | 0.66 | 0.89 | 0.22 | 0.59 | 0.81 | 1.22 | 1.23 | 0.57 | 0.04 | 0.46 | 1.39 | 1.15 | 1.04 | 0.52 |
| O=C(O)c1ccc(-c2c[nH]c3ncc(-c4ccccc4)cc23)cc1C1CCCC1 | 5.06 | 4.25 | 0.46 | -0.9 | 5.49 | 1.3 | 14.5 | -1.42 | -0.58 | 10.5 | 1.09 | -0.77 | -3.79 | 2.57 | 4.86 | 6.62 | 0.4 | 4.81 | 10.7 | -1.49 |
| CNc1nc(Nc2cn(C(C)(C)C#N)nc2C)ncc1C(F)(F)F | 0.23 | 1.65 | 0.23 | 0.93 | 0.11 | 1.18 | -0.3 | 0.76 | 0.31 | 0.37 | 1.92 | 1.38 | 1.27 | 0.69 | 0.49 | 0.2 | 0.4 | 0.86 | 0.65 | 1.09 |
| NC[C@@](O)(c1ccc(Cl)cc1)c1ccc(-c2cn[nH]c2)cc1 | 0.04 | 1.13 | 0.24 | 0.5 | 0.53 | 1.22 | -0.16 | 1.06 | 0.36 | 0.51 | 2.29 | 1.43 | 1.37 | 0.56 | 0.77 | 0.29 | 0.52 | 0.75 | 1.05 | 0.63 |
| Cc1c(NC(=O)OC[C@@H]2COCCN2)cn2ncnc(Nc3ccc4c(cnn4Cc4cccc(F)c4)c3)c12 | 0.88 | -0.18 | 0.06 | 0.7 | 0.19 | 0.52 | 0.91 | 0.07 | 0.14 | 0.23 | 0.24 | 1.47 | 1.55 | 0.59 | -0.1 | 0.39 | 0.88 | 0.86 | 0.51 | 0.42 |

Source: the supplement of paper PMC9694430
